# Results as given in PubChem BioAssay.
# Calls of active or inactive are those of the source.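 How the source made its calls, unless noted: active means compounds that lower survival of HCT116 colon cancer cells in the luminescence readout, no numeric limit stated; inactive means the rest.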
# Experiment: HCT116 colon cancer cell growth inhibition, primary screen, CellTiter-Glo luminescence, NPC library (AID 1117342)
# Settings: at 20 µM (top of the series)
row,SMILES,inhibition of viability
1,CCN(CCCCOC(=O)c1ccc(OC)c(OC)c1)C(C)Cc1ccc(OC)cc1 (centres undefined),26.7% (inactive)
2,O=C(O)CSCC(=O)NC1CCSC1=O (centres undefined),9% (inactive)
3,O=C1c2ccccc2C(=O)C1c1ccccc1,-1% (inactive)
4,COCCCOc1cc(C[C@@H](C[C@H](N)[C@@H](O)C[C@H](C(=O)NCC(C)(C)C(N)=O)C(C)C)C(C)C)ccc1OC,19.7% (inactive)
5,Cc1onc(-c2ccccc2Cl)c1C(=O)N[C@@H]1C(=O)N2[C@@H]1SC(C)(C)[C@@H]2C(=O)O,19.2% (inactive)
6,Cc1cccc(C(=O)O)c1O,-0.1% (inactive)
7,CCCCCCCCCCCCCCCCCCOCC(O)CO (centres undefined),-10.7% (inactive)
8,CCN(CC)CCNC(=O)COc1ccc(OC)cc1,-18.7% (inactive)
9,CN1CCOC(c2ccccc2)c2ccccc2C1 (centres undefined),12.4% (inactive)
10,CCCCC(=O)O[C@]1(C(=O)CO)[C@@H](C)C[C@H]2[C@@H]3CCC4=CC(=O)C=C[C@]4(C)[C@@]3(F)[C@@H](O)C[C@@]21C,12.9% (inactive)
11,C[n+]1c2cc(N)ccc2cc2ccc(N)cc21 (tested in a mixture with another compound),83.8% (active)
12,CCC(C)n1ncn(-c2ccc(N3CCN(c4ccc(OC[C@H]5CO[C@](Cn6cncn6)(c6ccc(Cl)cc6Cl)O5)cc4)CC3)cc2)c1=O (some centres undefined),75.3% (active)
13,O=c1[nH]cnc2c1ncn2[C@@H]1O[C@H](CO)[C@@H](O)[C@H]1O,-0.1% (inactive)
14,CCN(CCCc1ccccc1)CCCc1ccccc1,41.4% (inactive)
15,CN1CCN(c2cc3c(cc2F)c(=O)c(C(=O)O)cn3-c2ccc(F)cc2)CC1,17.4% (inactive)
16,C/C=C1\[C@H]2C=C(C)C[C@]1(N)c1ccc(=O)[nH]c1C2,3.1% (inactive)
17,COc1ccccc1OCC(O)CO (centres undefined),-1.2% (inactive)
18,CC1=C(C)C(=O)C(C(CCCCCC(=O)O)c2ccccc2)=C(C)C1=O (centres undefined),-4.2% (inactive)
19,NS(=O)(=O)c1cc2c(cc1Cl)NC(C(Cl)Cl)NS2(=O)=O (centres undefined),-37.1% (inactive)

row,SMILES,inhibition of viability
1,C[C@@H]1CN(c2c(F)c(F)c3c(=O)c(C(=O)O)cn(C4CC4)c3c2F)C[C@H](C)N1,4.9% (inactive)
2,O=C(O)c1ccccc1Nc1cccc(C(F)(F)F)c1,66.3% (active)
3,CCCc1ncc(C[n+]2ccccc2C)c(N)n1,-12.5% (inactive)
4,O=C(O)/C=C(\CC(=O)O)C(=O)O,7.4% (inactive)
5,Cc1nc2n(c(=O)c1CCN1CCC(c3noc4cc(F)ccc34)CC1)CCC[C@H]2O,20.5% (inactive)
6,NC(N)=NCCN1CCCCCCC1,30% (inactive)
7,Cc1cc(=O)n(-c2ccccc2)n1C,1.15% (inactive)
8,C[N+]1(C)[C@@H]2CC(OC(=O)[C@H](CO)c3ccccc3)C[C@H]1[C@@H]1O[C@@H]12 (some centres undefined),2% (inactive)
9,CC(C)NC[C@@H](O)COc1cccc2ccccc12,0.8% (inactive)
10,Cc1c(C(=O)O)c(O)cc2c1C(=O)c1c(O)c([C@@H]3O[C@H](CO)[C@@H](O)[C@H](O)[C@H]3O)c(O)c(O)c1C2=O,35% (inactive)
11,CO[C@H]1C=CO[C@@]2(C)Oc3c(C)c(O)c4c(O)c(c(/C=N/N5CCN(C)CC5)c(O)c4c3C2=O)NC(=O)/C(C)=C\C=C[C@H](C)[C@H](O)[C@@H](C)[C@@H](O)[C@@H](C)[C@H](OC(C)=O)[C@@H]1C,67.5% (active)
12,NC(CS)C(=O)O (centres undefined),16.7% (inactive)
13,Cc1nc(-c2ccc(OCC(C)C)c(C#N)c2)sc1C(=O)O,25.4% (inactive)
14,Oc1cccc2[nH]ccc12,9.6% (inactive)
15,CCCCCCCCCCCCCCCCC(C(=O)O)C(O)(CC(=O)O)C(=O)O (centres undefined),99.3% (active)
16,C#CCN[C@@H]1CCc2ccccc21,-2% (inactive)
17,Cc1c[nH]c2ccccc12,10.3% (inactive)
18,CC(=O)Oc1c(C)c(C)c2c(c1C)CC[C@@](C)(CCC[C@H](C)CCC[C@H](C)CCCC(C)C)O2,1.13% (inactive)

# Experiment: reduced SW480 viability measured with CellTiter-Glo, NPC library, primary (AID 1117343;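 active means compounds that lower viability of the colon cancer cells in the luminescence readout, with no numeric limit stated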)
# Settings: CellTiter-Glo luminescence; at 20 µM (top of the series)
row,SMILES,viability decrease (inhibition)
1,CCN(CCCCOC(=O)c1ccc(OC)c(OC)c1)C(C)Cc1ccc(OC)cc1 (centres undefined),20% (inactive)
2,O=C(O)CSCC(=O)NC1CCSC1=O (centres undefined),15.2% (inactive)
3,O=C1c2ccccc2C(=O)C1c1ccccc1,1.3% (inactive)
4,COCCCOc1cc(C[C@@H](C[C@H](N)[C@@H](O)C[C@H](C(=O)NCC(C)(C)C(N)=O)C(C)C)C(C)C)ccc1OC,4.7% (inactive)
5,Cc1onc(-c2ccccc2Cl)c1C(=O)N[C@@H]1C(=O)N2[C@@H]1SC(C)(C)[C@@H]2C(=O)O,-3.3% (inactive)
6,Cc1cccc(C(=O)O)c1O,22.1% (inactive)
7,CCCCCCCCCCCCCCCCCCOCC(O)CO (centres undefined),4.8% (inactive)
8,CCN(CC)CCNC(=O)COc1ccc(OC)cc1,22.1% (inactive)
9,CN1CCOC(c2ccccc2)c2ccccc2C1 (centres undefined),40.1% (inactive)
10,CCCCC(=O)O[C@]1(C(=O)CO)[C@@H](C)C[C@H]2[C@@H]3CCC4=CC(=O)C=C[C@]4(C)[C@@]3(F)[C@@H](O)C[C@@]21C,-0.4% (inactive)
11,C[n+]1c2cc(N)ccc2cc2ccc(N)cc21 (tested in a mixture with another compound),68.8% (active)
12,CCC(C)n1ncn(-c2ccc(N3CCN(c4ccc(OC[C@H]5CO[C@](Cn6cncn6)(c6ccc(Cl)cc6Cl)O5)cc4)CC3)cc2)c1=O (some centres undefined),112% (active)
13,O=c1[nH]cnc2c1ncn2[C@@H]1O[C@H](CO)[C@@H](O)[C@H]1O,-39.7% (inactive)
14,CCN(CCCc1ccccc1)CCCc1ccccc1,44% (inactive)
15,CN1CCN(c2cc3c(cc2F)c(=O)c(C(=O)O)cn3-c2ccc(F)cc2)CC1,-0.8% (inactive)
16,C/C=C1\[C@H]2C=C(C)C[C@]1(N)c1ccc(=O)[nH]c1C2,-14.7% (inactive)
17,COc1ccccc1OCC(O)CO (centres undefined),17.6% (inactive)
18,CC1=C(C)C(=O)C(C(CCCCCC(=O)O)c2ccccc2)=C(C)C1=O (centres undefined),-12.9% (inactive)
19,NS(=O)(=O)c1cc2c(cc1Cl)NC(C(Cl)Cl)NS2(=O)=O (centres undefined),-6.6% (inactive)

row,SMILES,viability decrease (inhibition)
1,C[C@@H]1CN(c2c(F)c(F)c3c(=O)c(C(=O)O)cn(C4CC4)c3c2F)C[C@H](C)N1,24.4% (inactive)
2,O=C(O)c1ccccc1Nc1cccc(C(F)(F)F)c1,70.1% (active)
3,CCCc1ncc(C[n+]2ccccc2C)c(N)n1,-33.4% (inactive)
4,O=C(O)/C=C(\CC(=O)O)C(=O)O,39.3% (inactive)
5,Cc1nc2n(c(=O)c1CCN1CCC(c3noc4cc(F)ccc34)CC1)CCC[C@H]2O,-9.1% (inactive)
6,NC(N)=NCCN1CCCCCCC1,-11.2% (inactive)
7,Cc1cc(=O)n(-c2ccccc2)n1C,4% (inactive)
8,C[N+]1(C)[C@@H]2CC(OC(=O)[C@H](CO)c3ccccc3)C[C@H]1[C@@H]1O[C@@H]12 (some centres undefined),-6.3% (inactive)
9,CC(C)NC[C@@H](O)COc1cccc2ccccc12,54.8% (active)
10,Cc1c(C(=O)O)c(O)cc2c1C(=O)c1c(O)c([C@@H]3O[C@H](CO)[C@@H](O)[C@H](O)[C@H]3O)c(O)c(O)c1C2=O,53.2% (active)
11,CO[C@H]1C=CO[C@@]2(C)Oc3c(C)c(O)c4c(O)c(c(/C=N/N5CCN(C)CC5)c(O)c4c3C2=O)NC(=O)/C(C)=C\C=C[C@H](C)[C@H](O)[C@@H](C)[C@@H](O)[C@@H](C)[C@H](OC(C)=O)[C@@H]1C,87.1% (active)
12,NC(CS)C(=O)O (centres undefined),34.5% (inactive)
13,Cc1nc(-c2ccc(OCC(C)C)c(C#N)c2)sc1C(=O)O,57.5% (active)
14,Oc1cccc2[nH]ccc12,0.4% (inactive)
15,CCCCCCCCCCCCCCCCC(C(=O)O)C(O)(CC(=O)O)C(=O)O (centres undefined),103% (active)
16,C#CCN[C@@H]1CCc2ccccc21,-41% (inactive)
17,Cc1c[nH]c2ccccc12,15% (inactive)
18,CC(=O)Oc1c(C)c(C)c2c(c1C)CC[C@@](C)(CCC[C@H](C)CCC[C@H](C)CCCC(C)C)O2,-13.6% (inactive)
